From PubChem BioAssay
NCOA1 inh – human NCOA1 inhibition | Q15788 | HEK293 GAL4-SRC1 luciferase reporter, luminescence | inhibition, % at 3.6 µM | 0.12% of 360,000 active | AID 588354;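 active = inhibition above the campaign mean plus 3 SD, with each screening campaign given its own cutoff, cut at about 60% in these data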
NCOA2 inhibitor – human SRC2 (NCOA2) inhibition; HEK293 GAL4-SRC2 luciferase reporter, luminescence; inhibition, % at 9 µM; 0.17% of 370,000 active;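 active = inhibition above the mean inhibition of all tested compounds plus 3 SD, set per campaign, cut at about 52% in these data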
Target sequence (Q15596 whole entry, looked up, the tested form may be a part): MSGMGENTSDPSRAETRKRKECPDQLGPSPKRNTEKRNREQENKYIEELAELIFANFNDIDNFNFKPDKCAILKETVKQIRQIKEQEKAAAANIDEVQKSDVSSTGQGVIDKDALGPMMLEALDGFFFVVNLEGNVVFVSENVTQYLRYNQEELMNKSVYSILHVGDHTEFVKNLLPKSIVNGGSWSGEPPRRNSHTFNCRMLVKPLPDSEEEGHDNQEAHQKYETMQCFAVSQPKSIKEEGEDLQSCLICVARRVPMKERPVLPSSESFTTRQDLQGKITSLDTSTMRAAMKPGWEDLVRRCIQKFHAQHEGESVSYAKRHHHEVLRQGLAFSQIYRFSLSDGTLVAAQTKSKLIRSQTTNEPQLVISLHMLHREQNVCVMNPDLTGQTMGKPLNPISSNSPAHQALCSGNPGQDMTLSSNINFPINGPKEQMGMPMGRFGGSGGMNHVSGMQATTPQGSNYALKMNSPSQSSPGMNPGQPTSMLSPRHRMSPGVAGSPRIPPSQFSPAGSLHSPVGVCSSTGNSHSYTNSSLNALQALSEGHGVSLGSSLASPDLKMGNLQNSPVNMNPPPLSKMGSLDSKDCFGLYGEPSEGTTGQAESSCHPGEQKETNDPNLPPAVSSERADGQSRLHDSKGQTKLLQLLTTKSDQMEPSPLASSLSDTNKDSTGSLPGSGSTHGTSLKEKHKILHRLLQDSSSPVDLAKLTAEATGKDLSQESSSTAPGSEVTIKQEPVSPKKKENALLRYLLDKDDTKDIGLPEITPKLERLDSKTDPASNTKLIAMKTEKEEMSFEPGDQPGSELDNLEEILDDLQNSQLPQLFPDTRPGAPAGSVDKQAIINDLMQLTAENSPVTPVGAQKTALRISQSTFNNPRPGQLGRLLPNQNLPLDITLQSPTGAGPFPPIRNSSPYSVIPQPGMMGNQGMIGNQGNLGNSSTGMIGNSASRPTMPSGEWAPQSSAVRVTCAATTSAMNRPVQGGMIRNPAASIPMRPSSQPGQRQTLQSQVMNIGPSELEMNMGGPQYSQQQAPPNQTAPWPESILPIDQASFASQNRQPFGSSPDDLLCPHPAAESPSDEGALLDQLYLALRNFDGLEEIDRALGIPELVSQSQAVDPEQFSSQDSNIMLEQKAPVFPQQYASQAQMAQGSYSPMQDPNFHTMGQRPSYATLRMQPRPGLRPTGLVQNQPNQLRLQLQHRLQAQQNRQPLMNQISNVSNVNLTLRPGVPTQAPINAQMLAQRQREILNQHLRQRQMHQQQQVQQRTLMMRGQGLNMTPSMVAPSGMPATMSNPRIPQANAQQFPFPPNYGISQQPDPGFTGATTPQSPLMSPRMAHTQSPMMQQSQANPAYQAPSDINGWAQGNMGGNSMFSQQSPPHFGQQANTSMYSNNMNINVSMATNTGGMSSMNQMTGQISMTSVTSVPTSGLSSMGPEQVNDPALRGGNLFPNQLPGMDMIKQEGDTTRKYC
NCOA3 inh – inhibits human SRC3 coactivator. Q9Y6Q9. HEK293 GAL4-SRC3 luciferase reporter, luminescence. inhibition, % at 3.6 µM. 0.17% of 360,000 active. AID 588352;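 active = inhibition above a per-campaign cutoff, the mean of all compounds plus 3 SD, cut at about 60% in these data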;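 note: higher means less SRC3-driven luciferase light from the GAL4 reporter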
NR5A2 inv ag – inverse agonists of human LRH-1 (NR5A2); HEK293T StAR-luciferase reporter, LRH-1 transfected, 24 h; inhibition, % at 3.6 µM; 0.13% of 360,000 active; O00482; AID 602396;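 active = inhibition above the mean inhibition of all tested compounds plus 3 SD, cut at about 73% in these data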
NR2F2 inh – inhibitors of human COUP-TFII (NR2F2); AID 686940; inhibition, % at 8.6 µM; 0.7% of 370,000 active; HEK293T NGFI-A luciferase reporter, luminescence;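 active = inhibition above a per-plate cutoff, mean inhibition of test wells between control levels plus 3 SD, cut at about 38% in these data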;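 note: cells cotransfected with COUP-TFII expression vector driving the NGFI-A reporter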
VP16 Luc counter – inhibits VP16 reporter, flagging COUP-TFII antagonist hits; 25% of 2,500 active; HEK293 Gal4-VP16 luciferase reporter, luminescence; shares compounds with NR2F2 inh; inhibition, % at 8.5 µM; in the data active = inhibition above about 13%
NR2F2 inh conf – COUP-TFII (NR2F2) inhibition, confirmation assay; 45% of 2,500 active; inhibition, % at 8.5 µM; shares compounds with NR2F2 inh; HEK293 NGFI-A luciferase reporter, luminescence;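 active = mean inhibition over three repeats above a set limit taken from the earlier primary screen, cut at about 38% in these data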
Of the large screens only hits and unclear results are named; the others gave an inactive call (follow-up assays come after a bar, where shown); ! = not active in a repeat. This is a sample that favours compounds with a hit; in the whole collection about 0.83% have one here.

CN(C)/C=C/c1c([N+](=O)[O-])c2ccc(O)cc2n1-c1ccccc1	NR2F2 inh 40 | VP16 Luc counter inactive | NR2F2 inh conf inactive
Cc1ccc(-n2c(C)cc(C(=O)COc3cccnc3[N+](=O)[O-])c2C)cc1	none
O=C(NNc1ccnc2cc(Cl)ccc12)C1CCCCC1	NR2F2 inh 57 | VP16 Luc counter 13 | NR2F2 inh conf 65
CCOC(=O)[C@@]12CCCC=C1N(CCc1ccc(Cl)cc1)C(=O)[C@H]2CC(=O)N1CCCCC1	none (no result: NCOA1 inh, NCOA3 inh, NR5A2 inv ag)
CCOC(=O)C1=NOC(C(=O)Nc2nccs2)(C(=O)C2CC2)C1 (stereo unspecified)	none (no result: NCOA1 inh, NCOA3 inh, NR5A2 inv ag)
COC(=O)c1cc(-c2ccc(C)c(C)c2)c(=O)n2c1CCC2	none (no result: NCOA1 inh, NCOA3 inh, NR5A2 inv ag)
COc1cccc(N2CCN(c3c4c(nc5ncnn35)CCC4)CC2)c1	NR2F2 inh 55 | VP16 Luc counter inactive | NR2F2 inh conf inactive
O=C(NCC(c1ccco1)N1CCCC1)c1ccc(Cl)c(S(=O)(=O)N2CCc3ccccc32)c1 (stereo unspecified)	NR2F2 inh 66 | VP16 Luc counter inactive | NR2F2 inh conf 50
Cc1ccc(S(=O)(=O)NCc2ccncc2)c(C)c1C	NR2F2 inh 68 | VP16 Luc counter inactive | NR2F2 inh conf 57
Cc1ccc(S(=O)(=O)N2CCc3ccccc3CC2)cc1	NR2F2 inh 66 | VP16 Luc counter inactive | NR2F2 inh conf 50
Cc1cc(OCC(=O)Nc2ccncc2)cc(C)c1Cl	NR2F2 inh 57 | VP16 Luc counter inactive | NR2F2 inh conf inactive
CCOc1ccccc1NC(=O)c1ccc(CN2CCc3ccccc3C2)cc1	none
COc1ccc(N2CCN(CCNS(=O)(=O)c3ccc(Br)s3)CC2)cc1	none (no result: NCOA1 inh, NCOA3 inh, NR5A2 inv ag)
CCOC(=O)[C@@]12CCCC=C1N(CCc1ccc(Cl)cc1)C(=O)[C@H]2CC(=O)N1CCSCC1	none (no result: NCOA1 inh, NCOA3 inh, NR5A2 inv ag)
O=C(CN1C(=O)c2ccccc2S1(=O)=O)c1ccccc1Cl	NCOA2 inhibitor 56.6, NR2F2 inh 63.1 | VP16 Luc counter inactive | NR2F2 inh conf inactive
COc1ccccc1-c1cc2nc(-c3ccccc3)cc(N3CCN(C(=O)c4ccco4)CC3)n2n1	NR2F2 inh 93.6 | VP16 Luc counter inactive | NR2F2 inh conf 76.0
Cc1cc2nc(C3CCCN(C(=S)Nc4ccccc4C)C3)[nH]c2cc1C (stereo unspecified)	NR2F2 inh 45 | VP16 Luc counter inactive | NR2F2 inh conf inactive
C[n+]1c2n(c3ccccc31)N=C(c1ccc(-c3ccccc3)cc1)CS2	NCOA3 inh 63, NR2F2 inh 70 | VP16 Luc counter inactive | NR2F2 inh conf 65
CCN(CC)S(=O)(=O)c1ccc(/C=C/C(=O)Nc2ccc(F)cc2F)cc1	NR2F2 inh 50 | VP16 Luc counter inactive | NR2F2 inh conf inactive
O=C(NC1CCc2ccccc21)c1cc(-c2ccc(Cl)cc2)nc2ccccc12 (stereo unspecified)	none (no result: NCOA1 inh, NCOA3 inh, NR5A2 inv ag)
C[n+]1c2n(c3ccccc31)N=C(c1ccccc1)CS2	NR2F2 inh 40 | VP16 Luc counter inactive | NR2F2 inh conf 47!
O=C1CN(C(=O)C2CCCCC2)C=CN1CCc1ccccc1Br	none (no result: NCOA1 inh, NCOA2 inhibitor, NCOA3 inh, NR5A2 inv ag)
Cc1ccc(-c2c[n+](Cc3cccc(Cl)c3)c3n2CCC3)cc1	NR2F2 inh 38.2 | VP16 Luc counter inactive | NR2F2 inh conf inactive
CCOC(=O)CC1CCCCN1C(=O)c1cc(COc2cccc3cnccc23)on1 (stereo unspecified)	NR2F2 inh 71 | VP16 Luc counter 16 | NR2F2 inh conf 78
O=C(OCc1cn(Cc2ccccc2)nn1)N1CCOCC1	none (no result: NCOA1 inh, NCOA3 inh, NR5A2 inv ag)
COC(=O)C1=C(C)N(C)C(=NCc2ccc(C(F)(F)F)cc2)NC1c1cccc(Cl)c1 (stereo unspecified)	none (no result: NCOA1 inh, NCOA3 inh, NR5A2 inv ag)
O=C(Nc1cccc(S(=O)(=O)N2CCCCC2)c1)c1ccc2c(=O)n3c(nc2c1)CCCCC3	NR2F2 inh 44.9 | VP16 Luc counter inactive | NR2F2 inh conf 48.8
O=C(NCC(c1ccco1)N1CCc2ccccc2C1)c1ccc(Cl)c([N+](=O)[O-])c1 (stereo unspecified)	none
Nc1ccc(-c2cc3ccccc3c(=O)o2)cc1	NCOA2 inhibitor 74, NR2F2 inh 73 | VP16 Luc counter 42 | NR2F2 inh conf inactive
S=C(Nc1ccc(Br)cc1)OC1CCC12CCC(c1ccccc1)CC2 (stereo unspecified)	none (no result: NCOA1 inh, NCOA3 inh, NR5A2 inv ag)
CN(c1ccc(C(=O)N2CCN(Cc3ccc4c(c3)OCO4)CC2)cc1)S(=O)(=O)c1ccccc1	NR2F2 inh 48 | VP16 Luc counter inactive | NR2F2 inh conf inactive
Nc1cccc(-c2cc3ccccc3oc2=O)c1	NR2F2 inh 57 | VP16 Luc counter inactive | NR2F2 inh conf inactive
COCCCN1C(=O)[C@H](CC(=O)NCC23CC4CC(CC(C4)C2)C3)[C@]2(C(=O)OC)CCCCC=C12	none (no result: NCOA1 inh, NCOA3 inh, NR5A2 inv ag)
CCCOc1ncnc2c1[nH]c1ccc(OC)cc12	none
O=C(CNc1cccc(F)c1)Nc1cccc(S(=O)(=O)N2CCCCC2)c1	none
CN(C)CC1CCC/C(=C\c2ccc(OC(=O)c3ccc(Cl)cc3)cc2)C1=O (stereo unspecified)	NCOA1 inh 67
CN(C)S(=O)(=O)c1ccc(C(=O)Nc2nc(-c3cccs3)cs2)cc1	NR2F2 inh 54 | VP16 Luc counter inactive | NR2F2 inh conf inactive
CC1CN(S(=O)(=O)c2cccc(C(=O)NCCCn3ccnc3)c2)CC(C)O1 (stereo unspecified)	none
Cc1cccc(N=C2NN=C(c3ccc4c(c3)OCCO4)CS2)c1	none
COc1ccc(NC(=O)CCCOc2ccc(C)cc2)cc1S(=O)(=O)N1CCCCC1	none
COc1cccc(-c2nnc3n2N=C(C(C)(C)C)CS3)c1	NCOA1 inh 67, NCOA2 inhibitor 73, NCOA3 inh 66, NR2F2 inh 45 | VP16 Luc counter 27 | NR2F2 inh conf 41
Cc1nc(SCC(=O)N(C)c2ccccc2)[nH]c(=O)c1C	none (no result: NCOA1 inh, NCOA2 inhibitor, NCOA3 inh, NR5A2 inv ag)
CC(C)CN1CN2CCc3ccccc3C2CS1(=O)=O (stereo unspecified)	none (no result: NCOA1 inh, NCOA3 inh, NR5A2 inv ag)
Cc1cc(C(=O)COC(=O)c2ccco2)c(C)n1Cc1ccco1	NR2F2 inh 58.4 | VP16 Luc counter inactive | NR2F2 inh conf inactive
c1ccc(-c2nc(-c3ccccn3)no2)cc1	none
CCN(CC)S(=O)(=O)c1ccc(/C=C/C(=O)Nc2ccc(F)c(F)c2F)cc1	NR2F2 inh 63 | VP16 Luc counter inactive | NR2F2 inh conf 47
O=C(N1CCC(Cc2ccccc2)CC1)n1ncc(C(O)(c2ccccc2)c2ccccc2)n1	none (no result: NCOA1 inh, NCOA2 inhibitor, NCOA3 inh, NR5A2 inv ag)
